# Laboratory results published in ChEMBL document CHEMBL1961873, “Compounds: GSK PKIS; Assays: Nanosyn kinase panel” (2012).
# Columns and labels:
# [1] = target: Dual specificity protein kinase TTK (Homo sapiens) (UniProt P33981); settings: at 0.1 µM
# [2] = system: Receptor-type tyrosine-protein kinase FLT3 (Homo sapiens), P36888 [D835Y]; settings: at 1 µM
# [3] = target: Vascular endothelial growth factor receptor 3 (Homo sapiens) (UniProt P35916); settings: at 0.1 µM
# [4] = target: Vascular endothelial growth factor receptor 3 (Homo sapiens) (UniProt P35916); settings: at 1 µM
# [5] = target: Macrophage colony-stimulating factor 1 receptor (Homo sapiens) (UniProt P07333); settings: at 0.1 µM
# [6] = target: Macrophage colony-stimulating factor 1 receptor (Homo sapiens) (UniProt P07333); settings: at 1 µM
# [7] = target: Tyrosine-protein kinase Fyn (Homo sapiens) (UniProt P06241); settings: at 0.1 µM
# [8] = target: Tyrosine-protein kinase Fyn (Homo sapiens) (UniProt P06241); settings: at 1 µM
# [9] = target: Tyrosine-protein kinase HCK (Homo sapiens) (UniProt P08631); settings: at 0.1 µM
# [10] = target: Tyrosine-protein kinase HCK (Homo sapiens) (UniProt P08631); settings: at 1 µM
# [11] = target: Insulin-like growth factor 1 receptor (Homo sapiens) (UniProt P08069); settings: at 0.1 µM
# [12] = target: Insulin-like growth factor 1 receptor (Homo sapiens) (UniProt P08069); settings: at 1 µM
# [13] = target: Insulin receptor (Homo sapiens) (UniProt P06213); settings: at 0.1 µM
# [14] = target: Insulin receptor (Homo sapiens) (UniProt P06213); settings: at 1 µM
# [15] = target: Insulin receptor-related protein (Homo sapiens) (UniProt P14616); settings: at 0.1 µM
# [16] = target: Insulin receptor-related protein (Homo sapiens) (UniProt P14616); settings: at 1 µM
# [17] = target: Tyrosine-protein kinase ITK/TSK (Homo sapiens) (UniProt Q08881); settings: at 0.1 µM
# [18] = target: Tyrosine-protein kinase ITK/TSK (Homo sapiens) (UniProt Q08881); settings: at 1 µM
# [19] = target: Tyrosine-protein kinase JAK1 (Homo sapiens) (UniProt P23458); settings: at 0.1 µM
# [20] = target: Tyrosine-protein kinase JAK1 (Homo sapiens) (UniProt P23458); settings: at 1 µM
# [21] = target: Tyrosine-protein kinase JAK2 (Homo sapiens) (UniProt O60674); settings: at 0.1 µM
# [22] = target: Tyrosine-protein kinase JAK2 (Homo sapiens) (UniProt O60674); settings: at 1 µM
# [23] = target: Tyrosine-protein kinase JAK3 (Homo sapiens) (UniProt P52333); settings: at 0.1 µM
# [24] = target: Tyrosine-protein kinase JAK3 (Homo sapiens) (UniProt P52333); settings: at 1 µM
# [25] = target: Vascular endothelial growth factor receptor 2 (Homo sapiens) (UniProt P35968); settings: at 0.1 µM
# [26] = target: Vascular endothelial growth factor receptor 2 (Homo sapiens) (UniProt P35968); settings: at 1 µM
# [27] = target: Mast/stem cell growth factor receptor Kit (Homo sapiens) (UniProt P10721); settings: at 0.1 µM
# [28] = target: Mast/stem cell growth factor receptor Kit (Homo sapiens) (UniProt P10721); settings: at 1 µM
# [29] = system: Mast/stem cell growth factor receptor Kit (Homo sapiens), P10721 [D816V]; settings: at 0.1 µM
# [30] = system: Mast/stem cell growth factor receptor Kit (Homo sapiens), P10721 [D816V]; settings: at 1 µM
# [31] = system: Mast/stem cell growth factor receptor Kit (Homo sapiens), P10721 [T670I]; settings: at 0.1 µM
# [32] = system: Mast/stem cell growth factor receptor Kit (Homo sapiens), P10721 [T670I]; settings: at 1 µM
# [33] = system: Mast/stem cell growth factor receptor Kit (Homo sapiens), P10721 [V560G]; settings: at 0.1 µM
# [34] = system: Mast/stem cell growth factor receptor Kit (Homo sapiens), P10721 [V560G]; settings: at 1 µM
# [35] = target: Tyrosine-protein kinase Lck (Homo sapiens) (UniProt P06239); settings: at 0.1 µM
# [36] = target: Tyrosine-protein kinase Lck (Homo sapiens) (UniProt P06239); settings: at 1 µM
# [37] = target: Leukocyte tyrosine kinase receptor (Homo sapiens) (UniProt P29376); settings: at 0.1 µM
# [38] = target: Leukocyte tyrosine kinase receptor (Homo sapiens) (UniProt P29376); settings: at 1 µM
# [39] = target: Tyrosine-protein kinase Lyn (Homo sapiens) (UniProt P07948); settings: at 0.1 µM
# [40] = target: Tyrosine-protein kinase Lyn (Homo sapiens) (UniProt P07948); settings: at 1 µM
# [41] = target: Tyrosine-protein kinase Lyn (Homo sapiens) (UniProt P07948); settings: at 0.1 µM; remark: listed apart in the source
# [42] = target: Tyrosine-protein kinase Lyn (Homo sapiens) (UniProt P07948); settings: at 1 µM; remark: listed apart in the source
# [43] = target: Tyrosine-protein kinase Mer (Homo sapiens) (UniProt Q12866); settings: at 0.1 µM
# [44] = target: Tyrosine-protein kinase Mer (Homo sapiens) (UniProt Q12866); settings: at 1 µM
# [45] = target: Hepatocyte growth factor receptor (Homo sapiens) (UniProt P08581); settings: at 0.1 µM
# [46] = target: Hepatocyte growth factor receptor (Homo sapiens) (UniProt P08581); settings: at 1 µM
# [47] = target: Muscle, skeletal receptor tyrosine-protein kinase (Homo sapiens) (UniProt O15146); settings: at 0.1 µM
# [48] = target: Muscle, skeletal receptor tyrosine-protein kinase (Homo sapiens) (UniProt O15146); settings: at 1 µM
# [49] = target: Platelet-derived growth factor receptor alpha (Homo sapiens) (UniProt P16234); settings: at 0.1 µM
# [50] = target: Platelet-derived growth factor receptor alpha (Homo sapiens) (UniProt P16234); settings: at 1 µM
# [51] = system: Platelet-derived growth factor receptor alpha (Homo sapiens), P16234 [D842V]; settings: at 0.1 µM
# [52] = system: Platelet-derived growth factor receptor alpha (Homo sapiens), P16234 [D842V]; settings: at 1 µM
# [53] = system: Platelet-derived growth factor receptor alpha (Homo sapiens), P16234 [T674I]; settings: at 0.1 µM
# [54] = system: Platelet-derived growth factor receptor alpha (Homo sapiens), P16234 [T674I]; settings: at 1 µM
# [55] = system: Platelet-derived growth factor receptor alpha (Homo sapiens), P16234 [V561D]; settings: at 0.1 µM
# [56] = system: Platelet-derived growth factor receptor alpha (Homo sapiens), P16234 [V561D]; settings: at 1 µM
# Chain of Tyrosine-protein kinase Lyn (Homo sapiens) (P07948 2-512 limits assumed): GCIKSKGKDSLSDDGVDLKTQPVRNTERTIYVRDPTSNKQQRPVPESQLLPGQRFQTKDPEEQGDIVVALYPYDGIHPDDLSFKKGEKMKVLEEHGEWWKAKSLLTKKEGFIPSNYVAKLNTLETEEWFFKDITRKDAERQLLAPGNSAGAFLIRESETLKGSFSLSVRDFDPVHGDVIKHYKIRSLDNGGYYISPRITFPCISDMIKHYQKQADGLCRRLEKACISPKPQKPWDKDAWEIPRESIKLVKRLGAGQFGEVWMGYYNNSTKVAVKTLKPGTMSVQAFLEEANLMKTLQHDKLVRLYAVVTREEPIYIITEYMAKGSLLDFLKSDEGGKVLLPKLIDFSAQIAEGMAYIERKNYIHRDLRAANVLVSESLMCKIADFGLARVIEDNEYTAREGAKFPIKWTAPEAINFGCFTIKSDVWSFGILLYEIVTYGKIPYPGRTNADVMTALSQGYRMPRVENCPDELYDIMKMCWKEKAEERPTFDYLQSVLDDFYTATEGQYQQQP
# Chain of Tyrosine-protein kinase Fyn (Homo sapiens) (P06241 2-537 limits assumed): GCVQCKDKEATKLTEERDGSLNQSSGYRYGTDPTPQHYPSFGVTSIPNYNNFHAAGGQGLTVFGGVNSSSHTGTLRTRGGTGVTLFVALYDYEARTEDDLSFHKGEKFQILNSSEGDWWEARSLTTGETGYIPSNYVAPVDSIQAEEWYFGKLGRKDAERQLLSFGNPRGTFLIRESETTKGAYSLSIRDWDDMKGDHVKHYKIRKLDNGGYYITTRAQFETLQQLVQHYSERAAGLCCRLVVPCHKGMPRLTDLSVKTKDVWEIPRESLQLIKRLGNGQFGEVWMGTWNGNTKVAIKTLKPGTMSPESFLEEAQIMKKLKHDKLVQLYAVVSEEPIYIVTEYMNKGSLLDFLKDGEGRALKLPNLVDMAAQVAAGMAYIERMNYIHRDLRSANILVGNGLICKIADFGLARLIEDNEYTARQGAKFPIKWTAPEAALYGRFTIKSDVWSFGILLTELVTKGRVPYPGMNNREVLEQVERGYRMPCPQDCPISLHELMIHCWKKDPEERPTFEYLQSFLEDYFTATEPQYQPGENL
# Chain of Leukocyte tyrosine kinase receptor (Homo sapiens) (P29376 whole entry): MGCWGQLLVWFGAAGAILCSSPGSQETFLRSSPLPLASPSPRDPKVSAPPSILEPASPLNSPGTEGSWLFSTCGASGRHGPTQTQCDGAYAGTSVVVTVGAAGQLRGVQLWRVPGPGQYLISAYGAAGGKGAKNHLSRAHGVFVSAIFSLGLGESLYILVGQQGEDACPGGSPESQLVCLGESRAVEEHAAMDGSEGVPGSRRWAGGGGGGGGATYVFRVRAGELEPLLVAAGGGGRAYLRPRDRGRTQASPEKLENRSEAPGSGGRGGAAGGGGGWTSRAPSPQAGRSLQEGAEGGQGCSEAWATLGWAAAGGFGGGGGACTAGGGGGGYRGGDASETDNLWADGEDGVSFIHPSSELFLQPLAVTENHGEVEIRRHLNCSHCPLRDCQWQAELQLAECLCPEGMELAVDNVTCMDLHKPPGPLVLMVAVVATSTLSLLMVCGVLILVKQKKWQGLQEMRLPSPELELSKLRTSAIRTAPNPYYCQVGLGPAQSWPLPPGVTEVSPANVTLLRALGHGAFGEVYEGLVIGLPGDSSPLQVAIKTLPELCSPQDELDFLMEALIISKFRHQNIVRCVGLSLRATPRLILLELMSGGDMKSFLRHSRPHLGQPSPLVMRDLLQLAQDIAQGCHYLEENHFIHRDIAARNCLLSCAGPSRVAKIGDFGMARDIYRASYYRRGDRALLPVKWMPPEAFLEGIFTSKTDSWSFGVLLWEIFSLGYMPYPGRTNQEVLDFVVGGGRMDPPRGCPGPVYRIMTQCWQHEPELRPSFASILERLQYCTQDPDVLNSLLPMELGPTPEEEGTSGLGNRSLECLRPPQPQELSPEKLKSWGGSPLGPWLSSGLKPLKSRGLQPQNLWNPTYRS
# Chain of Insulin receptor-related protein (Homo sapiens) (P14616 27-742 limits assumed): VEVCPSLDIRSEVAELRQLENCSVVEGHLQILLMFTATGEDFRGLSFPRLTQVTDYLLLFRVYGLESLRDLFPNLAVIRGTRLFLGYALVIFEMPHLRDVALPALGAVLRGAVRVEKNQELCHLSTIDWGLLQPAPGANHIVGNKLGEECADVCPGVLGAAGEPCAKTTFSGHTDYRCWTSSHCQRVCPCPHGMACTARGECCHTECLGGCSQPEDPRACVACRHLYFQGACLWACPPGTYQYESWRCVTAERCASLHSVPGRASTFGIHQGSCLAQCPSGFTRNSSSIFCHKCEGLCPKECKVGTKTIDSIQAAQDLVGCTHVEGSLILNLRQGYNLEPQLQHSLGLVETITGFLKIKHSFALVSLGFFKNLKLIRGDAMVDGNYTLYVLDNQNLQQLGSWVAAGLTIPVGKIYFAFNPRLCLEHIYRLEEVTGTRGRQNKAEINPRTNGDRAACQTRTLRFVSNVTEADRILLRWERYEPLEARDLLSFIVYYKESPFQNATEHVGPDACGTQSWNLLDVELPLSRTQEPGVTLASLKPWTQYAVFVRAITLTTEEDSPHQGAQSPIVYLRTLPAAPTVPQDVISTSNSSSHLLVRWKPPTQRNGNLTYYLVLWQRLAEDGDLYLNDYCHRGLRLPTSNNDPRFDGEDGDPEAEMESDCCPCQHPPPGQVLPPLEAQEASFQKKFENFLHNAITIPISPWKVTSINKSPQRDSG
# Chain of Insulin receptor-related protein (Homo sapiens) (P14616 747-1297 limits assumed): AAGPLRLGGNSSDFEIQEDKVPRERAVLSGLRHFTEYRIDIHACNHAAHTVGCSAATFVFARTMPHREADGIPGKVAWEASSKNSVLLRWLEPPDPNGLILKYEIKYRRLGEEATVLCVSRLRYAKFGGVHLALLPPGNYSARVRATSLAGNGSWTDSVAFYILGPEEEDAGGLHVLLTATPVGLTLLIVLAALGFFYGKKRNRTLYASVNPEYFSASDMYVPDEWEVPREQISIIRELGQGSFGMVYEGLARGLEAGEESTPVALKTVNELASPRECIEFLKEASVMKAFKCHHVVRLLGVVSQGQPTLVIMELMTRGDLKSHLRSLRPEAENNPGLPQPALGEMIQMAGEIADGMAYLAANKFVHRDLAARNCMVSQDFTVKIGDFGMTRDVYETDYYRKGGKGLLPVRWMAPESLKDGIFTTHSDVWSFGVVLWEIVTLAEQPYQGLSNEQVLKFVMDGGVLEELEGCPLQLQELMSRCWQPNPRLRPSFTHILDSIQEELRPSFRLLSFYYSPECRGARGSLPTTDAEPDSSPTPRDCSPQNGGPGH
# Chain of Muscle, skeletal receptor tyrosine-protein kinase (Homo sapiens) (O15146 whole entry): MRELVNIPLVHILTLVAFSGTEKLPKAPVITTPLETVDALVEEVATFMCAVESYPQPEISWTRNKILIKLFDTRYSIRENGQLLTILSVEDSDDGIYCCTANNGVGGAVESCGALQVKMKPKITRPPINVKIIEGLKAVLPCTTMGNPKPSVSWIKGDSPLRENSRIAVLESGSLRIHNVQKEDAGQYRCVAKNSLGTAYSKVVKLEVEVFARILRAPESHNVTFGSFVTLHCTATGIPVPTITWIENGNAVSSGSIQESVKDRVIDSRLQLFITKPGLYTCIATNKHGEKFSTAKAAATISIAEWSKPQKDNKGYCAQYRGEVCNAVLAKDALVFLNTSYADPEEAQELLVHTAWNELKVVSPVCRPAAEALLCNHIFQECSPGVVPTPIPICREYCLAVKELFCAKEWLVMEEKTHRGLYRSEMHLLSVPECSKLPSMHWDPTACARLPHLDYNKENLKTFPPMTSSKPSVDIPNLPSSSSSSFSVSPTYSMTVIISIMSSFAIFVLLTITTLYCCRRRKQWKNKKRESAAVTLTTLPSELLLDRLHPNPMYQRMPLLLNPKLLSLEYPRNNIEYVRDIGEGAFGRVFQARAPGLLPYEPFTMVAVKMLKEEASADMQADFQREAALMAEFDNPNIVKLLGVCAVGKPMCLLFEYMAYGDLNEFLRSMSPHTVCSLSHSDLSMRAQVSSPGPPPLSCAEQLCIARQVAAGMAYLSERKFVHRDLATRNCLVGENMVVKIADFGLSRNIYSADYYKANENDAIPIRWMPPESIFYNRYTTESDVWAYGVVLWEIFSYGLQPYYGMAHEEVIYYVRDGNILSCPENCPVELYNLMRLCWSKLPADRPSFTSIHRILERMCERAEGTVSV
# Chain of Tyrosine-protein kinase Mer (Homo sapiens) (Q12866 whole entry): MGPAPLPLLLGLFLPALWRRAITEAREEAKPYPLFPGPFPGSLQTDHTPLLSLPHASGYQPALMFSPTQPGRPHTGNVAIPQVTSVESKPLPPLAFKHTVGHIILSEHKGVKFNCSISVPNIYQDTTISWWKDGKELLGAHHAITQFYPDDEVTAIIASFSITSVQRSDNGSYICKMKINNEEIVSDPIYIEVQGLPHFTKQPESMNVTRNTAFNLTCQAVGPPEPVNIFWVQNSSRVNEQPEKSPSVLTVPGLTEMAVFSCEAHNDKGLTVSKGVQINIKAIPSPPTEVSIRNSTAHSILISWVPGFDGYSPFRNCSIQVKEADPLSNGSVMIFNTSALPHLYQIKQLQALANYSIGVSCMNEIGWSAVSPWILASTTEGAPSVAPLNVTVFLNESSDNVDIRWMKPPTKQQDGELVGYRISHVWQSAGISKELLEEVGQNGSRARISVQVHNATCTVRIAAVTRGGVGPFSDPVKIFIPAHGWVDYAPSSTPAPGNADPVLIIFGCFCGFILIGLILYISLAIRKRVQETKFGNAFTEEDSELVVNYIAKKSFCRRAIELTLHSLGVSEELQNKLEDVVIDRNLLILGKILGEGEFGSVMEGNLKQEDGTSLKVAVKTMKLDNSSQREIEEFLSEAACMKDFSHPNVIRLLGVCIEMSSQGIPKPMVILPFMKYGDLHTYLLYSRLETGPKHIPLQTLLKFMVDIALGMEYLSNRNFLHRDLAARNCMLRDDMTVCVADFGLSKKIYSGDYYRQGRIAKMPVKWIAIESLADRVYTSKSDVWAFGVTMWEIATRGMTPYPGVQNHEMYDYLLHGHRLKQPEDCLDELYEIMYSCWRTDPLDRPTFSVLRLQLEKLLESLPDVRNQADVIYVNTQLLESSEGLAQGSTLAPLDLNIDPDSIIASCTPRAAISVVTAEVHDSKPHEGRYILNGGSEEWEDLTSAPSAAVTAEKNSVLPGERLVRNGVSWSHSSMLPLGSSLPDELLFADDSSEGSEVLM
smiles,measurement,setting,value
CNC(=O)Oc1cc(C)c(/C=C/c2cncc(C(=O)NC)c2)c(C)c1,inhibition,[1],3.53%
same,inhibition,[2],-6.68%
same,inhibition,[3],2.38%
same,inhibition,[4],3.06%
same,inhibition,[5],4.08%
same,inhibition,[6],28.3%
same,inhibition,[7],4.17%
same,inhibition,[8],32.4%
same,inhibition,[9],14.3%
same,inhibition,[10],51.1%
same,inhibition,[11],6.27%
same,inhibition,[12],6.14%
same,inhibition,[13],3.13%
same,inhibition,[14],3.08%
same,inhibition,[15],3.12%
same,inhibition,[16],2.02%
same,inhibition,[17],0.99%
same,inhibition,[18],1.69%
same,inhibition,[19],3.98%
same,inhibition,[20],-1.5%
same,inhibition,[21],1.67%
same,inhibition,[22],1.34%
same,inhibition,[23],0.21%
same,inhibition,[24],-1.11%
same,inhibition,[25],-0.28%
same,inhibition,[26],4.06%
same,inhibition,[27],12.7%
same,inhibition,[28],63.5%
same,inhibition,[29],4.33%
same,inhibition,[30],-0.14%
same,inhibition,[31],1.64%
same,inhibition,[32],-1.04%
same,inhibition,[33],2.06%
same,inhibition,[34],14.4%
same,inhibition,[35],6.81%
same,inhibition,[36],41%
same,inhibition,[37],3.84%
same,inhibition,[38],5.56%
same,inhibition,[39],13.7%
same,inhibition,[40],57.1%
same,inhibition,[41],9.47%
same,inhibition,[42],52.3%
same,inhibition,[43],1.05%
same,inhibition,[44],0.84%
same,inhibition,[45],-2.86%
same,inhibition,[46],-0.63%
same,inhibition,[47],1.43%
same,inhibition,[48],4.49%
same,inhibition,[49],12.5%
same,inhibition,[50],42.2%
same,inhibition,[51],2.6%
same,inhibition,[52],13.1%
same,inhibition,[53],3.98%
same,inhibition,[54],4.15%
same,inhibition,[55],13.5%
same,inhibition,[56],52.3%
